# Compounds with a hit are over-represented: about 2.8% of the library has one in this group of screens.
# KKLEB tox – reduces viability of KKLEB cystic fibrosis airway cells; KKLEB CF airway cells viability, ATPlite luminescence, overnight; stronger effect = lower value; cells stimulated with P. aeruginosa culture filtrate; activity change (cytotoxicity), % at 5 µM; hit rate 0.36% among 360,000; AID 602141;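 active means corrected activity change at or below -50% at 5 µM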
# MITF TRPM1 inh – inhibitors of MITF-driven TRPM1 promoter in melanoma cells; hit rate 0.83% among 330,000; SK-MEL-5 TRPM1 promoter luciferase, 24 h; inhibition, % at 12.5 µM; AID 488899;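 active means mean inhibition across replicates of 60% or more, whatever share of single replicates reaches that level; inconclusive means some that reach 60%, reason not given; inactive means mean inhibition across replicates below 60%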
# CF NFkB inh – blocks PAF-induced NF-kB reporter in cystic fibrosis cells; AID 588850; KKLEB NF-kB-GFP reporter, GFP fluorescence overnight; hit rate 0.86% among 360,000; inhibition, % at 5 µM;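 active means at least 50% inhibition at 5 µM, scaled per plate between neutral and stimulator controls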;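 further: PAF is a Pseudomonas aeruginosa culture filtrate used as stimulus; plate controls were PAF-stimulated DMSO wells for no effect and unstimulated DMSO wells for full effect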
# Shn3 3UTR inh – inhibitors of Schnurri-3 3'UTR reporter in osteoblasts; Clone20 osteoblast Shn3 3'UTR firefly luciferase, 24 h; inhibition, % at 12.5 µM; hit rate 0.52% among 360,000; AID 588674;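 active means mean inhibition of at least 75% with every replicate also reaching 75%; inconclusive means mean inhibition at least 75% but some replicate below; inactive means mean inhibition below 75%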;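 further: 0% = median of neutral control wells and 100% = pilot-screen positive control compound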
# HIF-2a block – blocks HIF-2a reporter activity; 786-0 RCC cells HIF-2a reporter, luciferase luminescence, overnight; inhibition, % at 18.8 µM; hit rate 0.72% among 360,000; AID 624352;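 active means inhibition of the luminescence signal of 40% or more relative to plate controls, in a single-dose primary screen at 18.75 µM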
# Peg3 prom inh-1 – inhibitors of Peg3 promoter. HeLa PEG-Prom luciferase reporter, luminescence, overnight. inhibition, % at 20 µM. hit rate 1.7% among 360,000. AID 588405;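 active means inhibition of at least 50% at 20 µM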
# Peg3 prom inh-2 – Peg3 promoter inhibition confirmation; shares compounds with Peg3 prom inh-1; HeLa PEG-Prom luciferase reporter, luminescence, overnight; inhibition, % at 20 µM; hit rate 84% among 1,300;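 active means at 20 µM dose, 40% or more inhibition averaged across four replicates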
# CF NFkB conf – CF NF-kB inhibition confirmation, single concentration; hit rate 64% among 1,300; inhibition, % at 5 µM; shares compounds with CF NFkB inh; KKLEB CF airway cells, PAF-induced NF-kB-GFP fluorescence, overnight; in the data active means inhibition above about 40%;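 further: stimulus PAF is a Pseudomonas aeruginosa filtrate and not platelet activating factor; plate controls were DMSO wells with stimulus for no effect and unstimulated DMSO wells for full effect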
# Mdm2-MdmX confirm – Mdm2/MdmX (human) interaction inhibition, confirmed. SaOS-2 split-luciferase Mdm2/MdmX complementation, luminescence. AID 504601. inhibition, % at 8 µM. hit rate 99% among 740. shares compounds with HIF-2a block;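 active means mean inhibition of the luminescence signal across two replicates at or above 26 percent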
# Target sequence (O15151 whole entry, looked up): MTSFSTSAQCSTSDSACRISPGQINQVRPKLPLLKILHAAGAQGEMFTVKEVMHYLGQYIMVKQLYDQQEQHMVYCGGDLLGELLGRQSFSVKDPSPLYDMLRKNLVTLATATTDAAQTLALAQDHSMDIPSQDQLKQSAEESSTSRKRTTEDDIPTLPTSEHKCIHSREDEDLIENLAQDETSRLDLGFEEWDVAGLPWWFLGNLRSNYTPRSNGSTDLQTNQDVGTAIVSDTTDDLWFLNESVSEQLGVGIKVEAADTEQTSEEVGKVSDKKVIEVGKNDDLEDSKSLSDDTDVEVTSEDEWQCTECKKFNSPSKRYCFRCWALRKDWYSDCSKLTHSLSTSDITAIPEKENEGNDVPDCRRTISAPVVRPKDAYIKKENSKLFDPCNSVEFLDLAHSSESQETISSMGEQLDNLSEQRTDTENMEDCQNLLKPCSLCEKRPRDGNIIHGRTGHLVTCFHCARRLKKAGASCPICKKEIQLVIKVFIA
# Target sequence (Q00987 whole entry, looked up): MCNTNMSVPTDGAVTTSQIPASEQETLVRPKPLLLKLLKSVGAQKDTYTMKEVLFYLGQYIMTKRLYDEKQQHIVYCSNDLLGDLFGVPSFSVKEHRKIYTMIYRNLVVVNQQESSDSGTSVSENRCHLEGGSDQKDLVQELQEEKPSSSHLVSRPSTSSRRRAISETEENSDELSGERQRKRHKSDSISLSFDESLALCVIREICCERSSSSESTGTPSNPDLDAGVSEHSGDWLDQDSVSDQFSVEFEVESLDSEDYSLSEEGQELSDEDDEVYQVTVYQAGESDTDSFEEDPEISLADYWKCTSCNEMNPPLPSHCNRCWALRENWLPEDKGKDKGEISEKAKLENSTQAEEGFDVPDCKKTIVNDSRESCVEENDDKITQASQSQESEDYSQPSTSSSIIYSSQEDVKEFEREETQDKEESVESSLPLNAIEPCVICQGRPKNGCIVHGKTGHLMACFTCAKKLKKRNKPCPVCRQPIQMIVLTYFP
# HIF-2a inh conf – HIF-2a inhibition, single concentration confirmation | 786-0 RCC cells, HIF-2a luciferase reporter luminescence, overnight | inhibition, % at 18.8 µM | hit rate 56% among 1,800 | shares compounds with HIF-2a block;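 active means mean inhibition across four replicates of at least 40 percent at the single tested concentration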
# HIF-1a cs – counter-screen for HIF-2a inhibitors: HIF-1a inhibition in MiaPaCa-2 cells | shares compounds with HIF-2a block | hit rate 72% among 1,800 | MiaPaCa-2 HIF-1a luciferase reporter, desferoxamine, overnight | inhibition, % at 18.8 µM;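 active means mean inhibition of the reporter signal across four replicates at the single tested dose of 50% or more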
# Active calls of the source: *; ? = inconclusive; . = no result given.
SMILES,KKLEB tox,MITF TRPM1 inh,CF NFkB inh,Shn3 3UTR inh,HIF-2a block,Peg3 prom inh-1,Peg3 prom inh-2,others
N#C/C(=C\c1cccc([N+](=O)[O-])c1)C(=O)NCc1ccc(Cl)cc1,0,53,5,82,66*,111*,96*,HIF-2a inh conf=60*;HIF-1a cs=106*
COC(=O)CCn1nnc(-c2cccs2)n1,-2,-1,12,10,2,7,.,
CCOC(=O)c1c(O)c(Cl)c(C)[nH]c1=O,7,1,3,8,21,14,.,
NS(=O)(=O)c1cccc(-n2cnnn2)c1,-9,-14,4,-21,6,6,.,
CCOC(=O)C(=CNc1cc(C)ccc1-n1cccc1)C(=O)OCC,-6,2,11,.,4,5,.,
CCC(=O)NC(c1cc(Cl)c2cccnc2c1O)C1CC1 (stereo not given),-10,34,2,78,15,36,.,
COc1cc(/C=N/O)ccc1OCc1ccc(C(=O)O)cc1,-11,96*,6,90*,89*,86*,69*,HIF-2a inh conf=90*;HIF-1a cs=-74
CC(=O)n1cc(N(C(=O)CCl)c2ccc(C)cc2)c2ccccc21,-103*,74*,93*,.,56*,109*,101*,Mdm2-MdmX confirm=103*
CCC(C)Oc1cc(-c2ccnc(Nc3cccc(Cl)c3)n2)ccn1 (stereo not given),-42,20,99*,-31,11,100*,92*,CF NFkB conf=105*
CCOc1ccc(C(=O)Nc2cccc(C(=O)O)c2C)cc1Cl,5,67*,3,8,54*,55*,14,HIF-2a inh conf=54*;HIF-1a cs=13
C=CCOc1ccc(C[C@H](N)C(=O)NC[C@H]2O[C@@H](n3cnc4c(N)ncnc43)[C@H](O)[C@@H]2O)cc1,7,-8,-6,-12,-1,-9,.,
Cc1nonc1NC(=O)CSc1nnnn1-c1ccccc1,-10,-5,5,1,3,0,.,
O=C(COC(=O)c1c2c(nc3ccccc13)CCCC2)Nc1ccc2c(c1)OCO2,-16,-10,-21,-1,5,35,.,
CCOc1ccc(/C=C2/C(=O)N(c3ccc(OC)cc3)C(=S)N2CC(=O)OC)cc1OCC,-40,4,-10,-3,24,15,.,
O=C(Nc1ccc(C(=O)N2CCCC2)cc1)C1CCC1,-10,-7,6,-2,-17,-26,.,
Cc1nc(NC(=O)/C=C/c2ccccc2)sc1C(=O)Nc1ccc(Cl)cc1,-41,29,34,57,34,53*,23,
c1ccc(-c2cc(-c3nc4ccccc4[nH]3)c3ccccc3n2)cc1,-8,4,56*,36,-59,81*,89*,CF NFkB conf=-87
COc1cc(NC(=O)c2ccccc2Cl)ccc1NC(=O)c1cccs1,4,-73,-12,-99,-269,-274,.,
Cc1cc(C)c(S(=O)(=O)Nc2cccc(C(=O)O)c2)cc1S(=O)(=O)Nc1cccc(C(=O)O)c1,13,-3,-35,1,15,18,.,
COc1ccc(C(=O)N2CCCC(CNC(=O)c3ccccc3Cl)C2)o1 (stereo not given),-19,-11,10,3,-61,-64,.,
COc1ccc(-c2nc3cnccn3c2NCc2ccccc2)cc1SC1CCCCC1,4,-3,0,24,3,47,.,
Cc1ccc(C(=O)NCC(=O)OCC(=O)N(CC(C)C)c2c(N)n(Cc3ccccc3)c(=O)[nH]c2=O)cc1,-1,-6,8,-10,-31,-13,.,
O=C(O)c1ccc(N/N=C/c2ccc3c(c2)OCO3)cc1,0,83*,1,60,86*,94*,82*,HIF-2a inh conf=90*;HIF-1a cs=88*
CCOc1cc(/C=C/c2nc3cc(C)c(C)cc3s2)ccc1OCC(=O)N1CCOCC1,-10,3,-14,-33,-21,-11,.,
Cc1cc(C(=O)CN2C(=O)c3ccccc3S2(=O)=O)c(C)n1C(C)C,-3,35,8,42,76*,68*,74*,HIF-2a inh conf=86*;HIF-1a cs=82*
SMILES,KKLEB tox,MITF TRPM1 inh,CF NFkB inh,Shn3 3UTR inh,HIF-2a block,Peg3 prom inh-1,Peg3 prom inh-2,others
CN(C[C@H](Cc1ccccc1)N(C[C@@H](CC1CCCCC1)N(CCc1ccccc1)N=O)N=O)N=O,-24,15,39,5,2,16,.,
O=C(Nc1cccc(C(=O)O)c1)Nc1ccc2c(c1)OCO2,-4,89*,14,74,83*,84*,74*,Mdm2-MdmX confirm=64*
COCCn1c(C)cc(C(=O)COC(=O)c2ccccc2Br)c1C,-36,81*,14,67,48*,78*,69*,HIF-2a inh conf=42*;HIF-1a cs=76*
Cc1ccc(-c2nc(-c3ccccn3)no2)cc1,-73*,90*,-6,92*,87*,96*,89*,Mdm2-MdmX confirm=95*;HIF-2a inh conf=95*;HIF-1a cs=94*
CC1(C(=O)NS(=O)(=O)c2cccc(C#N)c2)CCN1C(=O)CCc1ccccc1 (stereo not given),-16,.,21,5,-1,2,.,
COc1ccc(NC(=O)c2cc3c(CO)cnc(C)c3oc2=Nc2cccc(F)c2)c(OC)c1,-33,11,52*,-12,8,59*,17,CF NFkB conf=26
CC(CCc1ccccc1)NC(=O)COC(=O)c1ccc(S(C)(=O)=O)c([N+](=O)[O-])c1 (stereo not given),-64*,-9,91*,97*,50*,102*,97*,Mdm2-MdmX confirm=102*;HIF-2a inh conf=38;HIF-1a cs=97*
Clc1cccc(-c2nc(-c3ccccn3)no2)c1,-25,64*,-30,52,53*,62*,52*,HIF-2a inh conf=72*;HIF-1a cs=65*
COc1ccc(C(C(=O)NCC2CCCO2)N(Cc2cccs2)C(=O)c2snc(C(N)=O)c2N)cc1 (stereo not given),-28,10,54*,-6,2,51*,50*,CF NFkB conf=50*
C/C(=N\Nc1ccc([N+](=O)[O-])cc1)c1ccc(C#N)cc1,12,-17,-16,0,-11,0,.,
O=Nc1c(O)n(Cc2ccccc2)c2ccccc12,10,13,18,0,14,18,.,

# Screening results: PubChem BioAssay, several laboratories
